A selection: hits, their analogues and other compounds. The true share with any hit is near 12%.
Sfp PPTase inh = inhibitors of Bacillus subtilis Sfp phosphopantetheinyl transferase | Q9F4F7 | Biochemical Sfp PPTase activity, qHTS | Potency, µM, hits mostly inhibitors | hit rate 3.5% among 310,000 | AID 1490;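 also: the enzyme is Sfp with the accession as filed and its product quenches rhodamine fluorescence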
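Reaction rates are the 30-min fluorescence difference (ex 525, em 598 nm) in wells containing 15 nM Sfp, 5 uM rhodamine-CoA and 12.5 uM BHQ-2-YbbR at pH 7.6 with 10 mM MgCl2.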
G9a inh = blocks human histone lysine methyltransferase G9a | hit rate 8.8% among 350,000 | G9a H3K9 monomethylation, AlphaScreen, 2 h | Potency, µM (series often up to 102 µM), most hits filed as inhibitors | Q96KQ7; also: nearly all actives have a fitted effect of over 75% in size
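Quantitative HTS format: methyltransferase activity on a biotin-tagged H3K9 peptide is measured by AlphaScreen, using a rabbit anti-monomethyl-H3K9 antibody with streptavidin donor and anti-IgG acceptor beads. Final levels are 20 nM enzyme, 500 nM peptide, 20 uM SAM; 2 h RT.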
HP1b binding inh = HP1-beta chromodomain-methylated histone interaction inhibition. AlphaScreen HP1-beta / biotin-H3K9me3 peptide binding. Potency, µM (doses to about 114 µM), most hits filed as inhibitors. hit rate 0.56% among 390,000; also: nearly all actives have a fitted effect of over 70% in size
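HP1-beta protein (50 nM final) preincubated 30 min at room temperature with biotinylated H3(1-18)K9me3 peptide (50 nM) in PBS pH 7.4, 0.01% Tween-20, then compound added for 30 min. AlphaScreen streptavidin donor/nickel chelate acceptor beads (10 ug/mL final), 30 min dark, luminescence read.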
BAZ2B block = blocks human BAZ2B. Q9UIF8. AlphaScreen BAZ2B-H3K14Ac peptide displacement. Potency, µM (doses to about 114 µM), most hits filed as inhibitors. hit rate 4.4% among 360,000. AID 504333; also: nearly all actives have a fitted effect of over 60% in size
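Multi-concentration screen (max 110 uM) measuring displacement of acetylated histone H3 peptide from BAZ2B by AlphaScreen, using 50 nM protein, 50 nM peptide and 10 ug/mL streptavidin donor plus Ni-chelate acceptor beads.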
JMJD2A Tudor inh = blocks the human JMJD2A Tudor domain; O75164; AlphaScreen JMJD2A-Tudor / H3K4me3 peptide binding; Potency, µM (top dose mostly 114 µM), most hits filed as inhibitors; hit rate 4.4% among 390,000; also: nearly all actives have a fitted effect of over 50% in size
PLK1 PBD inh = inhibitors of human PLK1 polo-box domain binding | Potency, µM, hits mostly inhibitors | Plk1 PBD binding of FITC phosphopeptide, fluorescence polarization | hit rate 2.8% among 360,000 | P53350; also: series mostly up to about 57 µM; nearly all actives have a fitted effect of over 65% in size
Target sequence (P53350 whole entry, looked up, the tested form may be a part): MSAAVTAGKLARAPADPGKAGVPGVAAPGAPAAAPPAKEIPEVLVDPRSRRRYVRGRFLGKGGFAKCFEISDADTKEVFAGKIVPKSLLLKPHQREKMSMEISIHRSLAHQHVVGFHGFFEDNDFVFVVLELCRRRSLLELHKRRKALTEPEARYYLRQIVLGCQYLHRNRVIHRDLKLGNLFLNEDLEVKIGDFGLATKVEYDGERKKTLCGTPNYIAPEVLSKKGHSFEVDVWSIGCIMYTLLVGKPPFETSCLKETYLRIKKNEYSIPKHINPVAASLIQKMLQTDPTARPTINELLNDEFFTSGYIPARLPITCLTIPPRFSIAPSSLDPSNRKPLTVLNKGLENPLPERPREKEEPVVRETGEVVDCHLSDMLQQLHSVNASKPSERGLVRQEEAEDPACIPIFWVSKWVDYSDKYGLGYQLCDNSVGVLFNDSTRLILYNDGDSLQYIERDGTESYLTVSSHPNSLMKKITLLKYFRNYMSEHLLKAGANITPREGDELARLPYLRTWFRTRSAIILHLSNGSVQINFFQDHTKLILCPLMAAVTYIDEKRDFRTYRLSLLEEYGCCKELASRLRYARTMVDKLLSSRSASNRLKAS
Hits are given with their value; [ ] = another dose, or the depositor's remark. Calls follow the shape of the dose curve; as a rule, active = well fitted curve in the direction sought with a large enough effect; inconclusive = small, poorly fitted or top-dose-only effect, or another doubt; inactive = no such curve, though single readings can be large; an effect the other way counts as inactive or inconclusive.

What do the screens show for `O=C1CC(N(O)C2CC(=O)N(Cc3ccccc3)C2=O)C(=O)N1Cc1ccccc1` (centres undefined)?
Sfp PPTase inh: 45µM; HP1b binding inh: inactive; BAZ2B block: inactive; JMJD2A Tudor inh: inactive; PLK1 PBD inh: 24µM

Results for COc1ccc(OC)c(-c2nc(C(=O)NC3CCN(Cc4ccccc4)CC3)cc3c2[nH]c2ccccc23)c1 ?
Sfp PPTase inh: inactive; G9a inh: inactive[12.7 µM]; HP1b binding inh: inactive; BAZ2B block: inconclusive; JMJD2A Tudor inh: inconclusive; PLK1 PBD inh: inactive

What do the screens show for `Cc1ccc(NC(=S)c2ccncc2)c(C)c1`?
Sfp PPTase inh: inactive; G9a inh: 79µM; HP1b binding inh: inactive; BAZ2B block: inconclusive; JMJD2A Tudor inh: inactive; PLK1 PBD inh: inactive

What do the screens show for `O=C(CN1CCN(Cc2cccc(F)c2)CC1)NCc1ccccc1`?
Sfp PPTase inh: inactive; G9a inh: inactive; HP1b binding inh: inactive; BAZ2B block: inactive; JMJD2A Tudor inh: inactive; PLK1 PBD inh: inactive

How did COc1ccc(N2CCN(c3ncnc4c3cnn4-c3ccc(F)cc3)CC2)cc1 do in these assays?
G9a inh: inactive; HP1b binding inh: inactive; BAZ2B block: inactive; JMJD2A Tudor inh: inactive

How did Cc1[nH]c2ccc(C(=O)N3CCCC3)cc2c1C do in these assays?
Sfp PPTase inh: inactive; G9a inh: inactive; HP1b binding inh: inactive; BAZ2B block: inactive; JMJD2A Tudor inh: inactive; PLK1 PBD inh: inactive

Results for COc1ccc(CCNC(=O)c2nn(C)c3c2CS(=O)(=O)c2ccccc2-3)c(OC)c1 ?
Sfp PPTase inh: inactive; G9a inh: inactive; HP1b binding inh: inactive; BAZ2B block: 50.1µM; JMJD2A Tudor inh: inactive; PLK1 PBD inh: inactive

Results for COc1ccc(CCN2CC(C(=O)N3CCCCCC3)CCC2=O)cc1 (centres undefined) ?
Sfp PPTase inh: inactive; HP1b binding inh: inactive; BAZ2B block: inactive; JMJD2A Tudor inh: inactive; PLK1 PBD inh: inactive

Results for O=C(CSc1nnc(-c2cccnc2)n1Cc1ccco1)c1ccccc1 ?
Sfp PPTase inh: inactive; G9a inh: inactive[12.7 µM]; HP1b binding inh: inactive; BAZ2B block: inactive; JMJD2A Tudor inh: inactive; PLK1 PBD inh: inactive

Results for COc1ccc(NC(=S)Nc2ncccc2C)c(OC)c1 ?
Sfp PPTase inh: inactive; G9a inh: inconclusive; HP1b binding inh: inconclusive; BAZ2B block: 40µM; JMJD2A Tudor inh: 50µM; PLK1 PBD inh: inconclusive

What do the screens show for `Cc1ccc2c(c1)sc(C)[n+]2CCCS(=O)(=O)[O-]`?
Sfp PPTase inh: 1µM; G9a inh: inconclusive; HP1b binding inh: inactive; BAZ2B block: inactive; JMJD2A Tudor inh: inactive; PLK1 PBD inh: inactive

What do the screens show for `COc1ccc(C(C)=O)cc1Cn1nnc(-c2ccccc2Br)n1`?
Sfp PPTase inh: inactive; G9a inh: inactive; HP1b binding inh: inactive; BAZ2B block: 56µM; JMJD2A Tudor inh: inactive; PLK1 PBD inh: inactive

How did Cc1ccccc1CS(=O)(=O)c1nnc([C@H](Cc2ccccc2)NC(=O)OC(C)(C)C)o1 do in these assays?
Sfp PPTase inh: 7.9µM; G9a inh: 40µM; HP1b binding inh: inactive; BAZ2B block: inactive; JMJD2A Tudor inh: inactive; PLK1 PBD inh: 7.5µM

Results for COc1ccc(N2CCN(c3ncnc4onc(-c5ccc(F)cc5)c34)CC2)cc1 ?
G9a inh: 18µM; HP1b binding inh: inactive; BAZ2B block: inactive; JMJD2A Tudor inh: inconclusive

Results for C=C1OC(CO)(n2cnc3c(N)ncnc32)C(O)C1O (centres undefined) ?
Sfp PPTase inh: inactive; G9a inh: inactive; HP1b binding inh: inactive; JMJD2A Tudor inh: inactive

What do the screens show for `CC(NS(=O)(=O)c1ccc2c(c1)c(=O)n(C)c(=O)n2C)C(=O)NC1CCCCC1` (centres undefined)?
Sfp PPTase inh: inactive; HP1b binding inh: inactive; BAZ2B block: inactive; JMJD2A Tudor inh: inactive; PLK1 PBD inh: 26.7µM

How did CCCn1c(C)nc2c(NCc3ccccc3)nc(C)nc21 do in these assays?
Sfp PPTase inh: inactive

Results for O=C(NCCc1ccccc1)C1CCN(C(=O)c2ccc(F)cc2)CC1 ?
Sfp PPTase inh: inactive; G9a inh: inactive; HP1b binding inh: inactive; BAZ2B block: inactive; JMJD2A Tudor inh: inactive; PLK1 PBD inh: inactive

Results for CCOc1cccc(/C=C/c2ccc3cccc(O)c3n2)c1O ?
Sfp PPTase inh: 79µM; G9a inh: inactive; HP1b binding inh: inactive; BAZ2B block: inactive; JMJD2A Tudor inh: inactive; PLK1 PBD inh: inactive

Screening results: PubChem, National Center for Advancing Translational Sciences (NCATS)
